Source: the supplement of paper PMC10646978
± gives the standard deviation.

Experiments:
Details in all cases: modulator concentration 10 µM
[1] = test system: RAW-Dual (murine macrophage reporter line); assay: NF-kB reporter (SEAP) activity fold change vs agonist alone; higher = enhanced NF-kB activity
Outline: (§1)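 RAW-Dual murine macrophage reporter cells were seeded at 50 000 per well in 384-well plates and pre-incubated 1 hour at 37 °C with compound pin-transferred to 10 μM final. After 1 hour, a PRR agonist was added and cells incubated overnight. Supernatant NF-κB (SEAP, QUANTI-Blue, 620 nm absorbance) and IRF (Lucia luciferase, QUANTI-Luc, luminescence) signals were divided by the mean agonist-only control on the same plate to give fold change. Two replicate plates were averaged, with errors by propagation.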

[2] = test system: RAW-Dual (murine macrophage reporter line); assay: IRF reporter (Lucia luciferase) activity fold change vs agonist alone; higher = enhanced IRF activity
Outline: as §1

[3] = test system: RAW-Dual (murine macrophage reporter line); assay: viability score (confluency relative to resting cells, overnight) (fraction); higher = more viable, active = viable (0.7 or more)
Outline: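 RAW-Dual macrophages in 384-well plates were exposed overnight to compound at 10 μM final. Confluency was imaged with IncuCyte, and two confluency masks were generated with IncuCyte software over all imaged wells. The viability score is confluency expressed relative to resting cells. Compounds were called viable if both masks exceeded 70% of resting cells.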

[4] = agonist: CpG ODN 1826 0.5 ug/mL

SMILES	NF-kB reporter [1, 4]	NF-kB reporter ([1]; agonist: LPS 0.1 ug/mL)	NF-kB reporter ([1]; agonist: MPLA […])	IRF reporter ([2]; agonist: 3'3'-cGAMP 10 ug/mL)	IRF reporter ([2]; agonist: LPS 0.1 ug/mL)	IRF reporter ([2]; agonist: MPLA […])	viability score [3]
Cc1cc(Cl)ccc1OCC(O)CN1CC(C)OC(C)C1.Cl (centres undefined)	0.764 ± 0.068	0.939 ± 0.1	0.934 ± 0.081	0.937 ± 0.043	1.05 ± 0.068	1.01 ± 0.087	0.977 (active)
COC(=O)c1ccc(-n2nnnc2SCC(=O)Nc2ccc(C)c(C)c2)cc1	0.529 ± 0.32	0.897 ± 0.057	0.98 ± 0.085	0.849 ± 0.063	1.14 ± 0.077	1.19 ± 0.15	1.02 (active)
CN(C)CCN(Cc1ccccc1)c1ccccn1.Cl	0.731 ± 0.19	0.911 ± 0.052	0.927 ± 0.064	0.811 ± 0.074	0.954 ± 0.22	0.854 ± 0.081	1.01 (active)
CC1(C)CC(NC(=O)c2cccnc2-c2nc3ccccc3s2)CC(C)(C)N1	0.747 ± 0.078	0.964 ± 0.083	0.948 ± 0.19	0.892 ± 0.048	1.06 ± 0.067	1.12 ± 0.09	0.998 (active)
COc1ccc(C2=CC(c3cc(OC)c(OC)c(OC)c3)n3ncnc3N2)cc1 (centres undefined)	1.26 ± 0.087	1.08 ± 0.066	1.22 ± 0.087	1.15 ± 0.047	1.07 ± 0.07	1.27 ± 0.15	0.985 (active)
COC(=O)C1=C(C)N(Cc2ccccc2)C(=O)C1	1.06 ± 0.17	1.1 ± 0.14	0.984 ± 0.18	0.96 ± 0.039	1.32 ± 0.15	1.42 ± 0.3	0.623 (inactive)
CC(C(=O)O)c1ccc2c(c1)[nH]c1ccc(Cl)cc12 (centres undefined)	0.96 ± 0.15	1.13 ± 0.24	0.879 ± 0.064	0.937 ± 0.054	1.19 ± 0.2	1.05 ± 0.16	1 (active)
COc1ccc(CNC23CC4CC(CC(C4)C2)C3)cc1OC	0.937 ± 0.072	0.899 ± 0.13	0.891 ± 0.092	0.959 ± 0.03	1.1 ± 0.23	1.1 ± 0.17	1.01 (active)
O=c1c(O)c(-c2cc(O)c(O)c(O)c2)oc2cc(O)cc(O)c12	1.51 ± 0.41	0.772 ± 0.04	0.968 ± 0.064	0.582 ± 0.035	0.894 ± 0.23	1.01 ± 0.21	0.908 (active)
Cl.Clc1ccccc1CN1CCc2sccc2C1	0.93 ± 0.092	0.952 ± 0.11	0.916 ± 0.024	0.902 ± 0.05	1.01 ± 0.14	1.1 ± 0.25	0.992 (active)
Cc1ccc(S(=O)(=O)n2nnc3ccccc32)cc1C	1.07 ± 0.11	1.04 ± 0.092	0.991 ± 0.034	0.928 ± 0.059	0.982 ± 0.14	1 ± 0.23	1 (active)
CCC(=O)N1CCCC1c1nc2ccccc2n1CCOc1ccc(Cl)cc1 (centres undefined)	0.717 ± 0.18	1.15 ± 0.063	1.2 ± 0.095	0.967 ± 0.097	0.992 ± 0.21	1.1 ± 0.1	0.996 (active)
CCN(CC)CCOC(=O)c1ccc(N)cc1Cl.Cl	1.06 ± 0.094	0.971 ± 0.048	1.04 ± 0.038	0.957 ± 0.087	1.01 ± 0.089	0.897 ± 0.077	0.999 (active)
COc1ccc(NC(=O)Cc2cn(Cc3ccccc3)c3ccccc23)cc1OC	0.629 ± 0.035	1.2 ± 0.096	1.57 ± 0.13	0.701 ± 0.032	1.24 ± 0.27	1.39 ± 0.4	0.96 (active)
CC(=O)SCC(Cc1ccccc1)C(=O)NCC(=O)OCc1ccccc1 (centres undefined)	1.01 ± 0.075	0.997 ± 0.07	0.99 ± 0.045	0.967 ± 0.08	0.76 ± 0.027	0.785 ± 0.087	1 (active)
CN1CCC(=C2c3ccccc3C=Cc3ccccc32)CC1.Cl	0.727 ± 0.13	0.808 ± 0.067	0.904 ± 0.048	0.794 ± 0.049	1 ± 0.19	0.974 ± 0.2	0.651 (inactive)
Cc1ccc(O)c([C@H](CCN(C(C)C)C(C)C)c2ccccc2)c1.O=C(O)[C@H](O)[C@@H](O)C(=O)O	0.67 ± 0.061	0.881 ± 0.081	1.26 ± 0.089	0.656 ± 0.042	0.951 ± 0.051	0.729 ± 0.073	0.979 (active)
Cc1cc(C)c(NC(=O)c2ccc(Oc3nccs3)cc2)c(C)c1	0.893 ± 0.039	1.12 ± 0.098	1.22 ± 0.18	0.844 ± 0.048	0.939 ± 0.21	1.06 ± 0.42	1.01 (active)
CC(C)c1nc(CN(C)C(=O)N[C@@H](CCN2CCOCC2)C(=O)N[C@H](CC[C@H](Cc2ccccc2)NC(=O)OCc2cncs2)Cc2ccccc2)cs1	1.29 ± 0.073	0.959 ± 0.076	1.14 ± 0.036	0.687 ± 0.032	0.842 ± 0.11	0.839 ± 0.18	1 (active)
CC(C)C(=O)N1CCCc2ccc(NC(=O)COc3ccc4ccccc4c3)cc21	0.867 ± 0.07	1.44 ± 0.12	1.31 ± 0.071	0.771 ± 0.075	1.26 ± 0.092	1.54 ± 0.12	0.995 (active)
Cn1nc(-c2ccc(F)cc2)cc1C(=O)NCC1(CO)CC1	0.865 ± 0.037	1.04 ± 0.1	1.03 ± 0.056	1.03 ± 0.049	1.09 ± 0.32	1.23 ± 0.33	1.02 (active)
COc1cc(C=C(C#N)c2nc3ccccc3[nH]2)cc(Cl)c1O	1.23 ± 0.07	1.05 ± 0.09	0.992 ± 0.029	1.09 ± 0.039	1.06 ± 0.061	1.07 ± 0.14	0.998 (active)
COCCCNC(=O)C1CCCN(c2ccc(Sc3ccc(Br)cc3)nn2)C1 (centres undefined)	0.99 ± 0.1	1.1 ± 0.095	1.15 ± 0.11	0.84 ± 0.03	0.966 ± 0.076	0.779 ± 0.2	0.993 (active)
CCOC(=O)c1ccc(-c2ccc(C=C(C#N)C(=O)Nc3ccc(F)cc3)o2)cc1	0.979 ± 0.09	1.08 ± 0.063	1.05 ± 0.068	0.929 ± 0.042	1.29 ± 0.25	1.06 ± 0.14	1.01 (active)
Cn1cnc2cc(NCc3ccc(Br)cc3)ccc21	0.882 ± 0.14	0.762 ± 0.076	0.984 ± 0.1	0.805 ± 0.045	1.06 ± 0.21	1.13 ± 0.25	0.984 (active)
CCCN1CCC(NCCc2ccc(Cl)cc2)CC1	1.18 ± 0.069	0.97 ± 0.081	1.1 ± 0.036	0.761 ± 0.028	0.994 ± 0.065	0.943 ± 0.11	0.995 (active)
CN(C)C(CNC(=O)NCc1ccc(F)cc1)c1ccc2c(c1)CCO2 (centres undefined)	0.838 ± 0.048	1.09 ± 0.092	1.04 ± 0.055	1.12 ± 0.064	1 ± 0.062	0.804 ± 0.12	0.994 (active)
